Assay outcomes from PubChem.
Only some compounds are listed: those with a hit (about 4.2% of all), similar ones and a draw of the others.
SW480 rerep: A quantitative high throughput screen for small molecules that induce DNA re-replication in SW480 colon adenocarcinoma cells; SW480 DNA re-replication, Hoechst DNA content imaging, 48 h; Potency, µM (highest dose often 46.1 µM), for the others: top-dose re-replication activation, hits mostly activators; 340,000 tested, 1.8% active; AID 624297, 2012; also: % of control where 0% means no effect; nearly all actives have a fitted effect of over 55% in size
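Treated cells incubate 48 hr (37 C, 5% CO2), are stained 40 min with Hoechst, and nuclear fluorescence is enumerated; a rise in nuclei with high DNA signal marks re-replication.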
MCF10A rereplic: A quantitative high throughput screen for small molecules that induce DNA re-replication in MCF 10a normal breast cells; AID 624296, 2012; Potency, µM (doses to about 46.1 µM), without a hit: at the highest dose activity, positive = re-replication, actives largely listed as activators; MCF 10A DNA re-replication, Hoechst nuclear intensity, 48 h; 350,000 tested, 2.9% active; also: % of control where 0% means no effect; nearly all actives have a fitted effect of over 50% in size
Integrin act MD: qHTS for Activators of Integrin-Mediated Alleviation for Muscular Dystrophy | 350,000 tested, 0.064% active | alpha7betagal myoblasts, beta-gal FDG fluorescence, 48 h | AID 624291, 2012 | Potency, µM (titrated, usually from 38.3 µM), inactives show top-dose activation, most hits filed as activators;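 also: 100% = response of the positive control SU9516; nearly all actives have a fitted effect of over 60% in size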
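Alpha7betagal+/- myoblasts (passage 13) were plated 16-24 hr, then exposed to compounds (1:260 dilution of DMSO stock) for 48 hours at 37C. After MPER lysis, β-galactosidase reporter activity was read as FDG fluorescence (ex 480/em 540) after 30 minutes.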
AT treatment: qHTS Assay for Identifying a Potential Treatment of Ataxia-Telangiectasia; F2112 A-T fibroblasts, KAP-1 phosphorylation AlphaLISA; neocarzinostatin DNA damage 30 min before lysis; Potency, µM (titrated, usually from 57.5 µM), without a hit: at the top dose activation, actives largely listed as activators; 320,000 tested, 0.19% active; also: % of control where 0% means no effect; nearly all actives have a fitted effect of over 45% in size
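ATM-like activity read as KAP-1 phosphorylation via AlphaLISA donor/acceptor antibody pairs after lysis and 6 hr at 25C. Cells were ATM-null patient fibroblasts (F2112, hTERT), dosed 60 min, then exposed to the DSB inducer NCS for 30 min.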
Mito fusion yeast: qHTS Assay for Small Molecule Inhibitors of Mitochondrial Division or Activators of Mitochondrial Fusion. S. cerevisiae fusion-defective mutant growth rescue, CellTiterGlo 48 h. Potency, µM (series often up to 46.1 µM), for inactives: at the highest dose growth rescue (activation), most hits filed as activators. 320,000 tested, 0.23% active. AID 485298, 2010; also: % of control where 0% means no effect; nearly all actives have a fitted effect of over 45% in size
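Temperature-sensitive fusion-defective S. cerevisiae (e.g. fzo1-1, mgm1-5) were grown with compound in YPEG medium (3% ethanol, 3% glycerol) for 48 hours at 37C. Growth rescue was measured as viability by CellTiterGlo luminescence after 10 minutes at ambient.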
The depositor's hits bear a star; ? = inconclusive; . = not tested or not shown; [ ] = dose if it differs, or a comment. Calls follow the shape of the dose curve; as a rule, active = well fitted activation curve with a large enough effect; inconclusive = small, poorly fitted or top-dose-only effect; inactive = no such curve, though single readings can be large or run the other way. Potency is read from the fitted curve at half-maximal effect.

SMILES | SW480 rerep | MCF10A rereplic | Integrin act MD | AT treatment | Mito fusion yeast
O=C(NN=C1CCCCCC1)c1c[nH]c2ccccc12 | -1.3% | 2.2% | 32.5% | -12.7% | -0.9%
CN(Cc1ccccc1F)Cc1cc(=O)oc2cc(O)c(Cl)cc12 | ? | 5.8µM* | 40.6% | 14.4% | 18.2%
CC1=Nc2ccccc2/C1=C/c1sc(=O)n(CC(=O)N2CCCC2)c1O | -11.2% | 9.7% | -11.0% | 4.3% | 2.5%
O=C(Nc1nc2c(F)cc(F)cc2s1)c1ccc([N+](=O)[O-])o1 | 9.2µM* | 11.6µM* | -2.5% | 6.4% | -9.4%
COc1ccc(/C=C/c2ccc3c(Br)ccc(O)c3n2)cc1 | ? | 23.1µM* | -39.6% | -6.8% | -16.4%
CC1CCN(C(=O)COC(=O)c2ccc([N+](=O)[O-])o2)CC1 | 20.6µM* | -19.4% | -0.3% | 13.5% | .
NC(=O)c1ccccc1NC(=S)NC(=O)CCc1ccccc1 | 3.26µM* | 5.8µM* | -16.3% | 4.7% | 3.3%
O=C(NCCN1C(=O)S/C(=C\c2ccccc2F)C1=O)C1=COCCO1 | 4.11µM* | 2.59µM* | -39.1% | -7.2% | 21.1%
Cc1cc(=O)n2nc(N3CCCC(C(=O)NCc4ccc(F)cc4)C3)sc2n1 (stereo not drawn) | -3.3% | -1.1% | ? | -1.8% | -10.2%
O=C1OC=NC1=Cc1ccccc1 | -3.9% | -3.2% | 6.3% | . | .
CSc1nsc(/C=C/Nc2cccc(Cl)c2)c1C#N | 18.7% | 9.2µM* | 2.3% | . | 2.7%
Cc1cc(C)c2nc(NC(=O)c3ccc([N+](=O)[O-])o3)sc2c1 | 1.5% | ? | -16.4% | -1.3% | 2.5%
CN1CCN(c2ccc(NC(=O)c3ccc(-c4ccc(Cl)cc4)o3)cc2)CC1 | ? | 23.1µM* | -59.0% | 9.4% | -6.2%
CN(C)S(=O)(=O)c1cccc(NC(=O)c2cc(=O)[nH]c(=O)[nH]2)c1 | -1.0% | -6.2% | -1.6% | -4.4% | -19.3%
O=C1/C(=C/c2ccccc2)SC(=S)N1C1CCS(=O)(=O)C1 (stereo not drawn) | -8.2% | ? | 7.0% | 1.8% | -3.1%
N#CC(C#N)=C1C=CC=CN1/C(=C\c1ccccc1)C(=O)c1cccs1 | ? | 23.3% | 12.5% | ? | 15.4%
N#Cc1ccc(NCC(=O)Nc2ccc(S(=O)(=O)N3CCCCC3)cc2)cc1 | ? | 13.9% | 19.6% | 5.1% | 1.1%
CNc1oc(-c2ccccc2Cl)nc1P(=O)(c1ccccc1)c1ccccc1 | -2.8% | 18.5% | 7.7% | 12.9% | -3.7%
Cc1ccc(N2CCN(S(=O)(=O)N3CCCCC3)CC2)c(C)c1 | -62.9% | ? | ? | -1.0% | 15.9%
Cc1cccc(C=Nc2ccccc2C(N)=O)c1 | 5.8µM* | 3.66µM* | -4.0% | -2.0% | -4.2%
O=c1c(Cl)c(Cl)cnn1Cc1nnc(-c2ccccc2Br)o1 | 4.61µM* | 3.26µM* | -67.3% | -3.2% | -0.4%
Nc1c2c(nc3ccc(Br)cc13)N(c1ccccc1)CC2 | 14.6µM* | 14.6µM* | 39.4% | 4.3% | 10.6%
C=CCOc1ccn(C)c(=O)n1 | -7.6% | 0.4% | -3.6% | 2.2% | -1.8%
O=C(NCCN1C(=O)S/C(=C\c2ccc(OC(F)F)cc2)C1=O)C1=COCCO1 | 20.6µM* | 18.4µM* | -6.5% | -9.5% | 14.1%
Nc1c(C(=O)O)sc2nc3c(cc12)CCCC3 | -9.8% | 0.5% | -4.8% | 1.1% | -3.2%
SMILES | SW480 rerep | MCF10A rereplic | Integrin act MD | AT treatment | Mito fusion yeast
CCCCn1c(-c2cccc(Br)c2)nc2cc3[nH]c(=O)c(C(C)C)nc3cc21 | ? | 18.4µM* | 3.7% | -0.7% | 9.8%
Cc1ccc(S(=O)(=O)NC(C)C(=O)OCC(=O)Nc2sccc2C(N)=O)cc1 (stereo not drawn) | . | . | -3.0% | . | .
CCOC(=O)C1=CN(Cc2cccc(F)c2)S(=O)(=O)NC1CCc1ccccc1 (stereo not drawn) | 52.0% | 14.6µM* | -6.1% | -19.8% | .
O=C(c1cccc(S(=O)(=O)NCc2ccccc2)c1)N1CCN(c2ccccc2)CC1 | ? | 6.51µM* | -11.1% | -11.3% | .
COc1cc2c(cc1OC)C(c1ccccc1Cl)N(C)CC2 (stereo not drawn) | -45.5% | ? | 21.2% | -6.6% | -0.6%
O=C(Nc1cccc(OC(=O)c2ccc(Br)o2)c1)c1ccccc1 | -8.2% | 17.8% | 39.1% | 14.5% | ?
Cc1cc(N2CCN(C)CC2)nc2ccc(NC(=S)N3CCN(c4ccc(Cl)cc4)CC3)cc12 | 11.6µM* | 29.1µM* | -57.8% | -5.6% | -6.0%
Cc1ccc(/C=C\c2nccc3c2[nH]c2ccccc23)cc1 | 20.6µM* | 9.2µM* | -18.8% | 20.7% | -1.4%
COc1ccccc1NC(=O)C(=O)N1N=C(C(C)C)CC1(O)C(F)(F)F (stereo not drawn) | 2.3% | 8.2µM* | -13.3% | -5.7% | 0.1%
COc1cc(C2C3=C(COC3=O)Oc3cc4c(cc32)OCO4)cc(OC)c1OC(C)=O (stereo not drawn) | 0.13µM* | ? | 21.6% | . | .
CCN(CC)CCCNC(=O)c1sc2nc(-c3ccc(F)cc3)cn2c1C | ? | 23.1µM* | -49.8% | . | -0.6%
CCc1ccccc1NC(=O)Nc1cc(F)ccc1F | 29.1µM* | -0.6% | ? | 3.7% | 4.1%
CC(C)c1nnc(NC(=O)CCC(=O)NC2CCCc3ccccc32)s1 (stereo not drawn) | 0.1% | 18.0% | 19.5% | 5.6% | -19.0%
COc1ccc(CCNS(=O)(=O)c2cc3c4c(c2)CCN4C(=O)CC3)cc1OC | 1.6% | 0.0% | 0.7% | 1.0% | -1.3%
O=C(O)c1ccc(CNCc2cccc(OCc3ccc(F)cc3)c2)cc1 | -9.2% | -0.1% | 1.3% | 5.7% | -13.8%
CCN(CC)S(=O)(=O)c1cccc(C(=O)NC(Cc2c[nH]c3ccccc23)c2nnc3n2CCC3)c1 (stereo not drawn) | ? | -1.3% | 2.8% | 4.0% | -1.0%
COc1ccc(C(=O)O)cc1S(=O)(=O)N1CCN(Cc2ccc3c(c2)OCO3)CC1 | -1.9% | 6.9% | 14.5% | 8.4% | .
Cc1cc(C)c2nc(/N=C(\N)NC(=O)c3ccccc3)nc(C)c2c1 | -6.4% | 20.4% | -2.4% | -7.0% | 2.7%
Cc1nonc1NC(=O)CSc1nc(C2CCCCC2)nc2ccccc12 | 8.2µM* | ? | 0.0% | ? | 4.6%
C(=C\c1nnc2c3ccccc3ncn12)/c1ccccc1 | ? | 6.51µM* | 18.5% | -2.1% | 6.0%
CC1CCCN(C(=S)SCC(=O)c2cc(Br)cc(Br)c2O)C1 (stereo not drawn) | 24.2% | ? | 0.6% | -2.4%[11.5 µM] | 0.8%
